Measurements reported in PubChem BioAssay (EPA / NIEHS).
Results filed as inconclusive are left out. Active and inactive are the calls of the source. The calls were made as follows, unless noted: active = hit-call score of the fitted dose curve at least 0.9, where 1 is the maximum; inconclusive = response in the unintended direction; inactive = score below 0.9.

What was measured:
[1] = ATG_TCF_b_cat_CIS: Attagene CIS-FACTORIAL HepG2 Assay for human T-Cell-Factor with beta-catenin (TCF/b-cat) (AID 2282965; active = hit-call score of the fitted dose curve at least 0.9, where 1 is the maximum; inactive = score below 0.9); conditions: HepG2 TCF/beta-catenin cis-reporter transcription, actives raise or lower the signal
In short: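 In this cis-format system, transfected HepG2 cells report endogenous transcription factor activity. Readout after 24 h exposure is reporter transcript abundance from RT-PCR and capillary electrophoresis, analysed for gain or loss of signal versus DMSO.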

[2] = ATG_TAL_CIS: Attagene CIS-FACTORIAL HepG2 Assay for human TAL Basal Promoter (AID 2282966; active = hit-call score of the fitted dose curve at least 0.9, where 1 is the maximum; inactive = score below 0.9;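 also: background control endpoint measuring basal TAL promoter reporter mRNA not a specific factor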); conditions: HepG2 Attagene cis-factorial TAL promoter reporter; actives raise or lower the signal
In short: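 HepG2 cells were transiently transfected with promoter-driven multiplexed reporter units and dosed for 24 h. Reporter mRNA was measured by RT-PCR with capillary electrophoresis fluorescence; bidirectional fits used DMSO as baseline, serving as a background control.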

[3] = ATG_VDRE_CIS: Attagene CIS-FACTORIAL HepG2 Assay for human Vitamin D Receptor Element (VDRE) (AID 2282968; active = hit-call score of the fitted dose curve at least 0.9, where 1 is the maximum; inactive = score below 0.9); conditions: HepG2 VDRE cis-reporter transcription, actives raise or lower the signal
In short: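 RT-PCR/CE readout of reporter mRNA; HepG2, transient transfection, 24 h dosing; DMSO baseline; bidirectional analysis.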

[4] = target: Estrogen receptor (Homo sapiens) (UniProt P03372); assay: ATG_ERa_TRANS: Attagene TRANS-FACTORIAL HepG2 Assay for human Estrogen Receptor alpha (ERa) (AID 2282970); conditions: HepG2 Attagene TRANS ERa GAL4 reporter, mRNA
Estrogen receptor (Homo sapiens), sequence (P03372 whole entry, looked up, the tested form may be a part): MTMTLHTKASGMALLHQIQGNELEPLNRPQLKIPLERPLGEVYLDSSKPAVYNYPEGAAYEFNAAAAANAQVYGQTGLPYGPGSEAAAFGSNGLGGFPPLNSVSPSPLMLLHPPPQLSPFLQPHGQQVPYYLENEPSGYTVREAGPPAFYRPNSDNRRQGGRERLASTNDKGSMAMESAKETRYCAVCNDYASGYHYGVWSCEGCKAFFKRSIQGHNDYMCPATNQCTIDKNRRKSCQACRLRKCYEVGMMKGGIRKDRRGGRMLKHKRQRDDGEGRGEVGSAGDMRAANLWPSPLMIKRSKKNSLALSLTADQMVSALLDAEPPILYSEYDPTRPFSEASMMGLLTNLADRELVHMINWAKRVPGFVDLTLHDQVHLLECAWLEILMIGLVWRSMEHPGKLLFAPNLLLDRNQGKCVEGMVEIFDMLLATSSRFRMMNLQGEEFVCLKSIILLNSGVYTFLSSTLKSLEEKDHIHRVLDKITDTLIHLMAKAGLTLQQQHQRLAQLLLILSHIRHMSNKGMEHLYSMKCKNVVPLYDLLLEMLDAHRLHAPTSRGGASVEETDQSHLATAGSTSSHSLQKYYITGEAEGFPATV
In short: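 HepG2 cells transiently transfected with multiplexed GAL4-UAS reporter units; ERa activity read via exogenous chimeric NR-Gal4 protein. After 24 hour compound exposure, reporter mRNA measured by RT-PCR with 6-FAM labelling and capillary electrophoresis; gain-of-signal fitted relative to DMSO.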

[5] = target: Steroid hormone receptor ERR1 (Homo sapiens) (UniProt P11474); assay: ATG_ERRa_TRANS: Attagene TRANS-FACTORIAL HepG2 Assay for human Estrogen-Related Receptor alpha (ERRa) (AID 2282971); conditions: HepG2 Attagene TRANS reporter, ERRa transactivation
Steroid hormone receptor ERR1 (Homo sapiens), sequence (P11474 whole entry, looked up, the tested form may be a part): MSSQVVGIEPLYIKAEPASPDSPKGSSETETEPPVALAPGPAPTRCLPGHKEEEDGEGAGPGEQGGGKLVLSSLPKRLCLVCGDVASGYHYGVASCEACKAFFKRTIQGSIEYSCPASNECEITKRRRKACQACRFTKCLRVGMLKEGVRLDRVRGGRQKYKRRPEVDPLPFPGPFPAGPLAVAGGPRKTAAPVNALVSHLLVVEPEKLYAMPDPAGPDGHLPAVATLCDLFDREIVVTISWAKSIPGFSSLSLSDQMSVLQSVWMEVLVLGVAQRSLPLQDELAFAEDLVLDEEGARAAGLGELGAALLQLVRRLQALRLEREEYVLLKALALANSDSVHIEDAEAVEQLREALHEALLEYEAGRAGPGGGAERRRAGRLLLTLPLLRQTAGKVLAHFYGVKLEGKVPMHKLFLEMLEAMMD
In short: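 HepG2 cells transiently transfected with multiplexed GAL4-UAS reporter units reading chimeric ERRa-Gal4 activity; 24 h compound exposure. Reporter mRNA measured by RT-PCR, 6-FAM labelling, HpaI digest and capillary electrophoresis; gain of signal fitted versus DMSO baseline.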

[6] = target: X-box-binding protein 1 (Homo sapiens) (UniProt P17861); assay: ATG_Xbp1_CIS: Attagene CIS-FACTORIAL HepG2 Assay for human X-box Binding Protein 1 (XBP1) (AID 2282972; active = hit-call score of the fitted dose curve at least 0.9, where 1 is the maximum; inactive = score below 0.9); conditions: HepG2 XBP1 cis-element reporter, Attagene multiplex; actives raise or lower the signal
X-box-binding protein 1 (Homo sapiens), sequence (P17861 whole entry, looked up, the tested form may be a part): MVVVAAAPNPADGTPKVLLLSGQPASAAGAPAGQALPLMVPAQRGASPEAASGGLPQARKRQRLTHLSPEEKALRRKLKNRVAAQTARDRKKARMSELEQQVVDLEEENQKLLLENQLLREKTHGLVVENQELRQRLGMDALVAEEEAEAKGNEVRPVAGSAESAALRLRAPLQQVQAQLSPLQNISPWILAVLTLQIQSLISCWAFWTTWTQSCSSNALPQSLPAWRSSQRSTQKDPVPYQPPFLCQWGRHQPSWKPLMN
In short: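 Fluorescence-labelled cDNA fragments from reporter transcripts, separated by capillary electrophoresis, give the signal. Source: HepG2 cells transfected with promoter-driven reporter units, harvested 24 h post-dose. DMSO served as reference for bidirectional curve fitting.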

[7] = ATG_GAL4_TRANS: Attagene TRANS-FACTORIAL HepG2 Assay for GAL4 (Internal Marker) (AID 2282976); conditions: HepG2 Attagene TRANS GAL4 internal marker reporter
In short: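 HepG2 cells transiently transfected with multiplexed GAL4-UAS reporter constructs were dosed for 24 h. Reporter mRNA was measured by RT-PCR, 6-FAM primer extension, HpaI digestion and capillary electrophoresis, and gain of signal was fitted relative to DMSO.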

[8] = target: Glucocorticoid receptor (Homo sapiens) (UniProt P04150); assay: ATG_GR_TRANS: Attagene TRANS-FACTORIAL HepG2 Assay for human Glucocorticoid Receptor (GR) (AID 2282978); conditions: HepG2 Attagene TRANS GR reporter, mRNA transcription;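 also: activators score as hits since higher reporter transcript over DMSO is fitted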
Glucocorticoid receptor (Homo sapiens), sequence (P04150 whole entry, looked up, the tested form may be a part): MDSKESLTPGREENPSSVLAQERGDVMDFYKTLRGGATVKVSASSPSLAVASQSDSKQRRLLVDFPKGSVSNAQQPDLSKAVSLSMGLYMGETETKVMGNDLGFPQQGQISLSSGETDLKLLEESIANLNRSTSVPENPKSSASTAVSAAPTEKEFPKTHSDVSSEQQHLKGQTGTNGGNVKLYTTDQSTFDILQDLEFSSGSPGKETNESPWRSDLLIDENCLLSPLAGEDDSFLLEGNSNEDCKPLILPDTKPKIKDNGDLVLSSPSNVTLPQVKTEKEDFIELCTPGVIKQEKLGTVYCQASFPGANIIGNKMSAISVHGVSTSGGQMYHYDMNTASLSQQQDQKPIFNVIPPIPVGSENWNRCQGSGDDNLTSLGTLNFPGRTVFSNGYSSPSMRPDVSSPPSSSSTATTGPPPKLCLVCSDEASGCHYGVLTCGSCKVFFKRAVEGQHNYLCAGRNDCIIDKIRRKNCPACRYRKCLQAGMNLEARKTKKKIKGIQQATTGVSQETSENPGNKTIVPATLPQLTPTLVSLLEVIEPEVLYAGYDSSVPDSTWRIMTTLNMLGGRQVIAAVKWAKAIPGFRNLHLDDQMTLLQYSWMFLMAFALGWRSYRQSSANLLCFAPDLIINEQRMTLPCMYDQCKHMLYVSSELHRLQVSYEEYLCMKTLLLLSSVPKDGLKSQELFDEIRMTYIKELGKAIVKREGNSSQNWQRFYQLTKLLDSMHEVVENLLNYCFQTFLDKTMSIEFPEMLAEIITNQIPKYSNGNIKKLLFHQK
In short: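 Measurement of GAL4-UAS-driven reporter mRNA in human HepG2 liver cells 24 h post-dosing, using RT-PCR with fluorescent labelling and capillary electrophoresis; the transfected constructs report exogenous NR-GAL4 chimera activity, fitted upward against DMSO.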

[9] = target: Bile acid receptor (Homo sapiens) (UniProt Q96RI1); assay: ATG_FXR_TRANS: Attagene TRANS-FACTORIAL HepG2 Assay for Farnesoid X Receptor (FXR) (AID 2282979); conditions: HepG2 Attagene TRANS FXR-GAL4 reporter transcription;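 also: hits raise reporter mRNA above DMSO so AC50 marks FXR activation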
Bile acid receptor (Homo sapiens), sequence (Q96RI1 whole entry, looked up, the tested form may be a part): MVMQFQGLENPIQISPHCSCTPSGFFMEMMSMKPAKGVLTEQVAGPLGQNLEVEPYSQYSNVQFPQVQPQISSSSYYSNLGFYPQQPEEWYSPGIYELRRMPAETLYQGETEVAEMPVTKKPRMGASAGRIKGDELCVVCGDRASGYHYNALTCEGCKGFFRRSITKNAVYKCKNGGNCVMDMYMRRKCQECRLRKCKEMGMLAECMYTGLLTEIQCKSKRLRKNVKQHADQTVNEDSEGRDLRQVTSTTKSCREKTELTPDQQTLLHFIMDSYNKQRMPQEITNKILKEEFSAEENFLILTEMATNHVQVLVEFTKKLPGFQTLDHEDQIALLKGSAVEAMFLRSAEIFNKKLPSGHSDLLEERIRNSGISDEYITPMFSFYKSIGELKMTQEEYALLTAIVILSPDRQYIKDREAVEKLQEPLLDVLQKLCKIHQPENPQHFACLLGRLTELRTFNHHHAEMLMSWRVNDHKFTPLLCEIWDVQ
In short: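 HepG2 cells transiently transfected with reporter constructs in which a chimeric FXR-GAL4 protein drives a GAL4-UAS reporter; 24 h compound exposure. Reporter mRNA measured by RT-PCR, FAM labelling, HpaI digestion and capillary electrophoresis; gain-of-signal versus DMSO.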

[10] = target: Oxysterols receptor LXR-beta (Homo sapiens) (UniProt P55055); assay: ATG_LXRb_TRANS: Attagene TRANS-FACTORIAL HepG2 Assay for human Liver X Receptor beta (LXRb) (AID 2282981); conditions: HepG2 Attagene TRANS GAL4-LXRb reporter, mRNA
Oxysterols receptor LXR-beta (Homo sapiens), sequence (P55055 whole entry, looked up, the tested form may be a part): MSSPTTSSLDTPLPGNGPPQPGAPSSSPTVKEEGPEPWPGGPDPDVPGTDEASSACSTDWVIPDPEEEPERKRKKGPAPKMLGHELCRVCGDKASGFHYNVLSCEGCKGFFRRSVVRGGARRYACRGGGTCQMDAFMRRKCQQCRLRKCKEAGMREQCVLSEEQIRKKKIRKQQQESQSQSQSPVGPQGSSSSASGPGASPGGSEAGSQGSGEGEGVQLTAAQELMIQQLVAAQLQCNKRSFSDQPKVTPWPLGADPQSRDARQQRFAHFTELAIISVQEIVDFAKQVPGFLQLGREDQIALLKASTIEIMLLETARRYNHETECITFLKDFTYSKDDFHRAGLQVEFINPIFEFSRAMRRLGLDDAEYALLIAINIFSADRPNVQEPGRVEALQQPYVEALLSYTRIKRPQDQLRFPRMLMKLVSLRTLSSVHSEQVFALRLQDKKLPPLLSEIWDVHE
In short: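 In this TRANS format, exogenous chimeric NR-Gal4 protein activity, not endogenous factors, drives reporter expression in transfected human HepG2 cells. Exposure lasted 24 h; reporter mRNA was read by fluorescent capillary electrophoresis.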

[11] = target: Transcriptional activator Myb (Homo sapiens) (UniProt P10242); assay: ATG_Myb_CIS: Attagene CIS-FACTORIAL HepG2 Assay for human Myeloblastosis (Myb) Proto-Oncogene Transcription Factor (AID 2282986; active = hit-call score of the fitted dose curve at least 0.9, where 1 is the maximum; inactive = score below 0.9); conditions: HepG2 Attagene CIS-FACTORIAL Myb reporter transcription; actives raise or lower the signal
Transcriptional activator Myb (Homo sapiens), sequence (P10242 whole entry, looked up): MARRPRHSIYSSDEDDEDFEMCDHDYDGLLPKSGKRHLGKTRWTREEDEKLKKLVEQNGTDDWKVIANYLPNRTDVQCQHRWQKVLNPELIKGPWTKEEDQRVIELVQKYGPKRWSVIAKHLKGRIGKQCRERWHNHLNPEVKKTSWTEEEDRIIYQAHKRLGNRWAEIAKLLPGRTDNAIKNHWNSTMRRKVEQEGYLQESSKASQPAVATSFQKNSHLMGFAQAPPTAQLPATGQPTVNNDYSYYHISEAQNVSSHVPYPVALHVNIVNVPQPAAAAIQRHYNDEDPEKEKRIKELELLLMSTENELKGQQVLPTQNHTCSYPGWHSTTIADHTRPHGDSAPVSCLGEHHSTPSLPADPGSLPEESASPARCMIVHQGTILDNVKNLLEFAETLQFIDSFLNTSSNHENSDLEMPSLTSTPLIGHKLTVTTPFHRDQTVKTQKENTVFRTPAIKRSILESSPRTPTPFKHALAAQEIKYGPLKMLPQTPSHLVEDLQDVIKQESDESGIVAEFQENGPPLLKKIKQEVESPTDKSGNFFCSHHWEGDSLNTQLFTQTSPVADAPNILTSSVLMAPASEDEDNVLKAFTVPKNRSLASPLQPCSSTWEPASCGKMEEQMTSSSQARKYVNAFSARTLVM
In short: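 Fluorescence signals from capillary electrophoresis of RT-PCR-amplified reporter cDNA give the read-out. Cells: HepG2 transfected with multiple cis-regulated reporter units. Exposure lasts 24 hours; DMSO defines baseline for gain or loss of signal.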

[12] = target: Nuclear receptor subfamily 1 group I member 3 (Homo sapiens) (UniProt Q14994); assay: ATG_CAR_TRANS: Attagene TRANS-FACTORIAL HepG2 Assay for human Constitutive Androstane Receptor (CAR) (AID 2282969); conditions: HepG2 Attagene TRANS-FACTORIAL CAR reporter;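 also: activators raise reporter mRNA above DMSO so AC50 marks induction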
In short: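 HepG2 cells transiently transfected with multiplexed GAL4-UAS reporter units expressing chimeric NR-Gal4 proteins; compound exposure 24 h. Reporter mRNA measured by RT-PCR, 6-FAM labelling, HpaI digestion and capillary electrophoresis; gain-of-signal fitted against DMSO baseline.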

[13] = target: Oxysterols receptor LXR-alpha (Homo sapiens) (UniProt Q13133); assay: ATG_LXRa_TRANS: Attagene TRANS-FACTORIAL HepG2 Assay for human Liver X Receptor alpha (LXRa) (AID 2282980); conditions: HepG2 Attagene TRANS reporter, LXRa transactivation
Oxysterols receptor LXR-alpha (Homo sapiens), sequence (Q13133 whole entry, looked up, the tested form may be a part): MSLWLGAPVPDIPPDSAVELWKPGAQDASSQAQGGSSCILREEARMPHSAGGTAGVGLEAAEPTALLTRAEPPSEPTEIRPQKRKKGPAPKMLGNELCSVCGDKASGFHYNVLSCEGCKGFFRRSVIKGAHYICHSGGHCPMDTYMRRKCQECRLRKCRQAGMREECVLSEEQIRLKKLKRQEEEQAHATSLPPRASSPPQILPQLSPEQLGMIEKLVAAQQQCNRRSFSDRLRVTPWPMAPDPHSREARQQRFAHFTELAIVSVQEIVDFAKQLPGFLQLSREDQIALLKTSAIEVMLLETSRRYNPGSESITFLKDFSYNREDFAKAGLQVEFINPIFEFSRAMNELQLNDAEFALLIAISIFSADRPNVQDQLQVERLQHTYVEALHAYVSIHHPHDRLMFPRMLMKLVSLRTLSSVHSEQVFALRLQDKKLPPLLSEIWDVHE
In short: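 HepG2 cells were transiently transfected with multiplexed reporter units driven by chimeric LXRa–GAL4 fusion proteins, then dosed for 24 h. Reporter mRNA was quantified by RT-PCR, fluorescent labelling and capillary electrophoresis; gain of signal fitted against DMSO baseline.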

[14] = target: Hepatocyte nuclear factor 4-alpha (Homo sapiens) (UniProt P41235); assay: ATG_HNF4a_TRANS: Attagene TRANS-FACTORIAL HepG2 Assay for human Hepatocyte Nuclear Factor 4 alpha (HNF4a) (AID 2282982); conditions: HepG2 HNF4a transactivation reporter, mRNA readout
In short: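 Cells used were human HepG2, transiently carrying GAL4-UAS reporter units read out against exogenous NR-GAL4 chimeras. Reporter transcript levels after 24 h dosing were quantified by fluorescent RT-PCR and capillary electrophoresis.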

[15] = ATG_M_06_TRANS: Attagene TRANS-FACTORIAL HepG2 Assay for M06 Transcription Factor (Internal Marker) (AID 2282983); conditions: HepG2 Attagene TRANS M06 internal marker reporter
In short: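 HepG2 cells transiently transfected with multiplexed GAL4-UAS reporter transcription units; after 24 h compound exposure, reporter mRNA measured by RT-PCR, FAM-labelled primer extension, HpaI digestion and capillary electrophoresis. Gain-of-signal fitted versus DMSO baseline; background control readout.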

[16] = target: Nuclear receptor subfamily 4 group A member 2 (Homo sapiens) (UniProt P43354); assay: ATG_NURR1_TRANS: Attagene TRANS-FACTORIAL HepG2 Assay for human Nuclear Receptor Related Protein 1 (NURR1) (AID 2282985); conditions: HepG2 Attagene TRANS reporter, mRNA readout
Nuclear receptor subfamily 4 group A member 2 (Homo sapiens), sequence (P43354 whole entry, looked up): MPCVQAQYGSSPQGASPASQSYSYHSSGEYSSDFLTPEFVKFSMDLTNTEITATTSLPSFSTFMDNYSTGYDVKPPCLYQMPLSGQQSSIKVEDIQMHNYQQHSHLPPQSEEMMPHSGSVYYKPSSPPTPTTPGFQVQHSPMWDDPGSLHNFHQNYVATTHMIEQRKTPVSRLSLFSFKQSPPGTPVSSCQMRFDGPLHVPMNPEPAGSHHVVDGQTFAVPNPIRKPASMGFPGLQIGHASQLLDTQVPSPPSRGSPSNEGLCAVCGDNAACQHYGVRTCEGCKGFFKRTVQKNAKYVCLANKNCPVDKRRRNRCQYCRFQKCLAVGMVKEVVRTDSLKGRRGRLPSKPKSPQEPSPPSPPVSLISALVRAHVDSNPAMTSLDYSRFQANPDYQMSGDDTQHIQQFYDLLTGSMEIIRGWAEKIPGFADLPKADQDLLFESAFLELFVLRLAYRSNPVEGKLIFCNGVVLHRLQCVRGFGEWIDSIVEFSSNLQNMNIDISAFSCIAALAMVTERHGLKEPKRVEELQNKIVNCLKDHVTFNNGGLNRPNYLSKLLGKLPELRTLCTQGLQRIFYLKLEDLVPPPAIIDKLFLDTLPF
In short: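 After 24 h chemical dosing, total RNA from transiently transfected HepG2 cells was reverse-transcribed and reporter cDNA PCR-amplified, FAM-labelled and analysed by capillary electrophoresis. Activity fitted in positive direction, DMSO as negative control.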

[17] = ATG_M_32_TRANS: Attagene TRANS-FACTORIAL HepG2 Assay for M32 Transcription Factor (Internal Marker) (AID 2282984); conditions: HepG2 Attagene TRANS M32 internal marker reporter
In short: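 Human hepatoma HepG2, transient MRTU transfection, 24 h treatment. RNA → RT-PCR → fluorescent primer extension → HpaI digest (2 h, 37 C) → CE. Positive-direction fit vs DMSO.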

[18] = target: Estrogen-related receptor gamma (Homo sapiens) (UniProt P62508); assay: ATG_ERRg_TRANS: Attagene TRANS-FACTORIAL HepG2 Assay for human Estrogen-Related Receptor gamma (ERRg) (AID 2282977); conditions: HepG2 Attagene TRANS reporter, ERRg transactivation;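 also: hits increase reporter signal over DMSO so potencies reflect activators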
In short: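 Transfect HepG2 with multiple GAL4-UAS reporter transcription units; dose chemicals 24 h; isolate RNA, reverse-transcribe with oligo(dT), PCR-amplify, label with 6-FAM, digest with HpaI; size fragments by capillary electrophoresis. DMSO serves as negative control.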

Measured: outcome

COC(=O)c1ccc(C=O)cc1
inactive: [1] | [2] | [3] | [4] | [5] | [6] | [7] | [8] | [9] | [10] | [11]

O=C=NCc1cccc(CN=C=O)c1
inactive: [1] | [2] | [3] | [12] | [6] | [7] | [13] | [10] | [14] | [15] | [16] | [11]

CC(C)C(=O)OCc1ccccc1
inactive: [1] | [2] | [3] | [6] | [7] | [8] | [9] | [13] | [17] | [11]

CCN(CCO)S(=O)(=O)C(F)(F)C(F)(F)C(F)(F)C(F)(F)C(F)(F)C(F)(F)C(F)(F)C(F)(F)F
inactive: [1] | [2] | [3] | [9] | [13] | [10] | [15] | [17] | [16]

FC(F)(F)C(F)(F)C(F)(F)C(F)(F)C(F)(F)C(F)(F)CC[Si](Cl)(Cl)Cl
inactive: [1] | [2] | [3] | [4] | [5] | [7] | [8] | [9] | [10] | [16] | [11]

NC(=O)C(F)(F)C(F)(F)C(F)(F)C(F)F
inactive: [1] | [2] | [3] | [4] | [6] | [7] | [9] | [17] | [11]

CCCCCCCC/C=C\CCCCCCCC(=O)OCC(O)CO (stereo unspecified)
inactive: [1] | [2] | [3] | [5] | [6] | [7] | [18] | [8] | [9] | [15] | [17] | [16] | [11]

O=C(Cl)c1ccc(Cl)cc1Cl
inactive: [1] | [2] | [3] | [6] | [8] | [9] | [13] | [14] | [17] | [16] | [11]
